{"source": "PubChem BioAssay (EPA / NIEHS)", "key": {"[1]": {"assay": "TOX21_p53_BLA_p2_viability: Viability Assessment in the Tox21 HCT-116 p53 Agonism Beta-lactamase Assay, Phase 2 (AID 2283591);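 also: compound exposure lasted 16 h at 37 °C; actives lower the ATP signal meaning cytotoxicity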", "in_short": "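HCT-116 p53-bla cells (4000/well) rested 5 h at 37C, then received compounds in DMSO (217-fold dilution) for 16 h at 37C, 5% CO2. After the CCF4 read, CellTiter-Glo was added; ATP luminescence was read after 30 min at room temperature.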"}, "[2]": {"assay": "TOX21_p53_BLA_p3_viability: Viability Assessment in the Tox21 HCT-116 p53 Agonism Beta-lactamase Assay, Phase 3 (AID 2283593);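 also: cells exposed to compound for 16 h before reading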", "in_short": "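HCT-116 cells (4000/well) rested 5 h at 37C, then got DMSO compounds by pin tool (217-fold dilution) for 16 h at 37C, 5% CO2. After the bla read, CellTiter-Glo was added and luminescence read at 30 min, room temperature.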"}, "[3]": {"target": "Cellular tumor antigen p53 (Homo sapiens) (UniProt P04637)", "sequence (P04637 whole entry, looked up)": "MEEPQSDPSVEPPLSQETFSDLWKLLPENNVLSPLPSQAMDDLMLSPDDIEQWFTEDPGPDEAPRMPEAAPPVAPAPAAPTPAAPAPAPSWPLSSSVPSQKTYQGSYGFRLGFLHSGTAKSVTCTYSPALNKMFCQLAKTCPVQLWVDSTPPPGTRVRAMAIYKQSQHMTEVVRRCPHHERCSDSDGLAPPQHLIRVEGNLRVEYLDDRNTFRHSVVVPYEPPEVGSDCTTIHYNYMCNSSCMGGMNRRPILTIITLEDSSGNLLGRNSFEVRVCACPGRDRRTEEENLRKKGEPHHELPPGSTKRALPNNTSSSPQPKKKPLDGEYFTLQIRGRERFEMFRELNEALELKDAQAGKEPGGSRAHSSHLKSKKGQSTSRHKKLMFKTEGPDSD", "assay": "TOX21_p53_BLA_p3_ratio: Tox21 HCT-116 p53 Agonism Beta-lactamase Assay, Ratio, Phase 3 (AID 2283596)", "in_short": "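Cells were seeded at 4000/well, rested 5 h at 37C, then dosed with DMSO compound solutions (217-fold dilution) for 16 h. CCF4-AM substrate was loaded for 2 h at room temperature, and the 460/530 nm emission ratio was fitted for gain of signal versus DMSO.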"}, "[4]": {"assay": "TOX21_p53_BLA_p4_viability: Viability Assessment in the Tox21 HCT-116 p53 Agonism Beta-lactamase Assay, Phase 4 (AID 2283597);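 also: hits lower the luminescence signal meaning cytotoxicity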", "in_short": "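In this multiplexed secondary endpoint, HCT116 cells (4000 per well, compound at 5 h, 16 h treatment) received CellTiter-Glo after the beta-lactamase read. Luminescence after 30 min RT reflects ATP, and falling signal marks cytotoxicity.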"}, "[5]": {"target": "Cellular tumor antigen p53 (Homo sapiens) (UniProt P04637)", "assay": "TOX21_p53_BLA_p5_ratio: Tox21 HCT-116 p53 Agonism Beta-lactamase Assay, Ratio, Phase 5 (AID 2283599)", "in_short": "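HCT-116 cells carrying a p53-inducible beta-lactamase reporter were seeded at 4000 cells/well and dosed after 5 h with compound in DMSO (217-fold dilution). After 16 h at 37C, CCF4-AM substrate was added for 2 h, and the 460/530 nm emission ratio was scored as gain-of-signal versus DMSO.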"}, "[6]": {"assay": "TOX21_p53_BLA_p5_viability: Viability Assessment in the Tox21 HCT-116 p53 Agonism Beta-lactamase Assay, Phase 5 (AID 2283600)", "in_short": "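Here cell health was gauged by ATP levels in wells holding 4000 cells, each treated 16 h with DMSO-delivered compounds at 217-fold dilution; reduced luminescence marked toxicity.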"}, "[7]": {"target": "Cellular tumor antigen p53 (Homo sapiens) (UniProt P04637)", "assay": "TOX21_p53_BLA_p4_ratio: Tox21 HCT-116 p53 Agonism Beta-lactamase Assay, Ratio, Phase 4 (AID 2283601)", "in_short": "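HCT116 cells carrying an inducible beta-lactamase reporter were plated at 4000 cells/well, rested 5 h, then exposed to compounds in DMSO (217-fold dilution) for 16 h at 37C. CCF4-AM substrate was loaded 2 h at room temperature; 460/530 nm emission ratio scored gain-of-signal versus DMSO.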"}}, "note": "Inconclusive results are not listed. Active and inactive are the calls of the source. The calls were made as follows: active = hit-call score of the fitted dose curve at least 0.9, where 1 is the maximum; inconclusive = response in the unintended direction; inactive = score below 0.9.", "data": [{"compound": "C=C1CC2C3CCC4=CC(=O)C=C[C@]4(C)[C@@]3(F)[C@@H](O)C[C@]2(C)[C@@]1(O)C(=O)COC(C)=O", "note": "(some centres undefined)", "values": [{"measurement": "outcome", "setting": "[1]", "value": "inactive"}, {"measurement": "outcome", "setting": "[2]", "value": "inactive"}, {"measurement": "outcome", "setting": "[3]", "value": "inactive"}, {"measurement": "outcome", "setting": "[4]", "value": "inactive"}, {"measurement": "outcome", "setting": "[5]", "value": "inactive"}, {"measurement": "outcome", "setting": "[6]", "value": "inactive"}, {"measurement": "outcome", "setting": "[7]", "value": "inactive"}]}, {"compound": "CCc1ncnc2cc(OC)c(OC)cc12", "values": [{"measurement": "outcome", "setting": "[1]", "value": "inactive"}, {"measurement": "outcome", "setting": "[2]", "value": "inactive"}, {"measurement": "outcome", "setting": "[3]", "value": "inactive"}, {"measurement": "outcome", "setting": "[4]", "value": "inactive"}, {"measurement": "outcome", "setting": "[5]", "value": "inactive"}, {"measurement": "outcome", "setting": "[6]", "value": "inactive"}, {"measurement": "outcome", "setting": "[7]", "value": "inactive"}]}, {"compound": "CCN(CC)CCOc1ccc(C(O)(Cc2ccc(Cl)cc2)c2ccc(C)cc2)cc1", "note": "(centres undefined)", "values": [{"measurement": "AC50", "setting": "[1]", "value": "35.9 µM (active)"}, {"measurement": "AC50", "setting": "[2]", "value": "23 µM (active)"}, {"measurement": "outcome", "setting": "[3]", "value": "inactive"}, {"measurement": "AC50", "setting": "[4]", "value": "30.7 µM (active)"}, {"measurement": "outcome", "setting": "[5]", "value": "inactive"}, {"measurement": "outcome", "setting": "[6]", "value": "inactive"}, {"measurement": "AC50", "setting": "[7]", "value": "43 µM (active)"}]}, {"compound": "CCCCCCCCCCCBr", "values": [{"measurement": "outcome", "setting": "[1]", "value": "inactive"}, {"measurement": "outcome", "setting": "[2]", "value": "inactive"}, {"measurement": "outcome", "setting": "[3]", "value": "inactive"}, {"measurement": "outcome", "setting": "[4]", "value": "inactive"}, {"measurement": "outcome", "setting": "[5]", "value": "inactive"}, {"measurement": "outcome", "setting": "[7]", "value": "inactive"}]}, {"compound": "CCOC(=O)[C@H](CCc1ccccc1)N[C@@H](C)C(=O)N1[C@H](C(=O)O)C[C@H]2CCCC[C@@H]21", "values": [{"measurement": "outcome", "setting": "[1]", "value": "inactive"}, {"measurement": "outcome", "setting": "[2]", "value": "inactive"}, {"measurement": "outcome", "setting": "[3]", "value": "inactive"}, {"measurement": "outcome", "setting": "[4]", "value": "inactive"}, {"measurement": "outcome", "setting": "[5]", "value": "inactive"}, {"measurement": "outcome", "setting": "[6]", "value": "inactive"}, {"measurement": "outcome", "setting": "[7]", "value": "inactive"}]}, {"compound": "CCCCC(=O)OCC(=O)[C@H]1[C@H](C)C[C@H]2[C@@H]3C[C@H](F)C4=CC(=O)C=C[C@]4(C)[C@@]3(F)[C@@H](O)C[C@@]21C", "values": [{"measurement": "outcome", "setting": "[1]", "value": "inactive"}, {"measurement": "outcome", "setting": "[2]", "value": "inactive"}, {"measurement": "outcome", "setting": "[3]", "value": "inactive"}, {"measurement": "outcome", "setting": "[4]", "value": "inactive"}, {"measurement": "outcome", "setting": "[6]", "value": "inactive"}]}]}
